Among the test systems are NCI-H23 lung; NCI-H226 lung; NCI-H322M lung; HOP-62 NSCLC; NCI-H460 lung; HOP-92 NSCLC; NCI-H522 lung; A549/ATCC NSCLC; 786-0 renal; COLO 205 colon.
Common to all, as to assay: NCI-60 one-dose screen, 48 h (100 = growth as untreated, 0 = no growth, -100 = all killed)
Settings in all cases: 10 µM unless noted

The panel holds about 83,000 compounds, 20% with a hit somewhere; the sample as a whole holds those more often.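 The endpoint reported here, percent growth, reads 100 for growth as untreated, 0 for no net growth and -100 for all cells dead.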 A number with no mark means an inactive call. Active and inactive are the calls of the source. The calls were made as follows: active = growth percent below 10; inactive = the rest.

On to `O=C(Cn1c(=O)sc2ccccc21)NNS(=O)(=O)c1ccccc1[N+](=O)[O-]`, for which the growth in the assay with NCI-H23 lung is 98.6%; in the assay on NCI-H226 lung it was 101%; in the assay on NCI-H322M lung, 104%; with HOP-62 NSCLC, 108%; in the assay with NCI-H460 lung it was 108%; with HOP-92 NSCLC, 104%. Moreover, the growth with NCI-H522 lung is 88.5%; with A549/ATCC NSCLC, 103%; in the assay on 786-0 renal, 104%; in the assay on COLO 205 colon, 110%.
Take `C#Cc1cccc(Nc2ncnc3ccc(-c4cncc(NS(C)(=O)=O)c4)cc23)c1`: the growth with NCI-H23 lung was 26.5%; in the assay on NCI-H226 lung, 45%; in the assay on NCI-H322M lung, 1.41% (active); in the assay with HOP-62 NSCLC, 32%; in the assay on NCI-H460 lung, 51.6%; with HOP-92 NSCLC, -12.2% (active). The growth with NCI-H522 lung was 3.44% (active); in the assay with A549/ATCC NSCLC, 48.8%; with 786-0 renal, 40.6%; in the assay with COLO 205 colon it was 17.7%.
Regarding `O=[N+]([O-])/C(=C/C=C/c1ccccc1)c1ccccc1`, the growth in the assay on NCI-H23 lung is 75.5%; with NCI-H226 lung, 87.8%; in the assay with NCI-H322M lung, 100%; in the assay on HOP-62 NSCLC, 35.9%; in the assay with NCI-H460 lung, 70.7%; with HOP-92 NSCLC it was -8.76% (active). The growth was 19.8% in the assay on NCI-H522 lung, 72.6% in the assay on A549/ATCC NSCLC, -7.75% (active) in the assay on 786-0 renal and 23.2% in the assay on COLO 205 colon.
Take `O=C1c2cccnc2C(=O)c2c1c(C(=O)NCCCN1CCCCC1)c1ccccn21`: the growth in the assay on NCI-H23 lung is -36.1% (active); with NCI-H226 lung, -39.8% (active); in the assay on NCI-H322M lung, -35.9% (active); in the assay with HOP-62 NSCLC it was -37.5% (active); in the assay with NCI-H460 lung, -69.9% (active); in the assay on HOP-92 NSCLC, -30.5% (active). The growth in the assay with NCI-H522 lung was -51% (active); with A549/ATCC NSCLC, -42.9% (active); in the assay with 786-0 renal it was 5.99% (active); in the assay on COLO 205 colon, -82.2% (active).
`Cc1nc2sc(C(=O)Nc3cccc(Cl)c3C)c(N)c2cc1C(=O)c1ccccc1`: the growth with NCI-H23 lung is 34.4%; in the assay with NCI-H226 lung it was 5.27% (active); in the assay with NCI-H322M lung it was 49.8%; with HOP-62 NSCLC, 21.2%; in the assay on NCI-H460 lung it was 7.35% (active); in the assay with HOP-92 NSCLC, 41.6%. Moreover, the growth in the assay on NCI-H522 lung is 5.64% (active); in the assay with A549/ATCC NSCLC it was 19.9%; in the assay with 786-0 renal, 32.8%; with COLO 205 colon, -36% (active).
With `Cc1ccccc1NC(=O)c1sc2nc(C)c(C(=O)/C=C/c3ccccc3)cc2c1N`, the growth with NCI-H23 lung was 43.3%; in the assay on NCI-H226 lung, 26.2%; in the assay with NCI-H322M lung, 55.5%; in the assay with HOP-62 NSCLC it was 9.21% (active); with NCI-H460 lung it was 0.299% (active); with HOP-92 NSCLC, 37%. In addition, the growth in the assay on NCI-H522 lung was 17.9%; in the assay on A549/ATCC NSCLC it was 14.3%; with 786-0 renal, -16.9% (active); with COLO 205 colon it was 64.1%.
On to `O=C1/C(=C/c2cccs2)SC(=S)N1CCCN1CCOCC1`, for which the growth in the assay on NCI-H23 lung was 96.7%; in the assay with NCI-H226 lung, 95.5%; in the assay on NCI-H322M lung it was 94.7%; with HOP-62 NSCLC, 111%; with NCI-H460 lung it was 99%; in the assay on HOP-92 NSCLC, 23%. The growth in the assay on NCI-H522 lung is 71.5%; in the assay on A549/ATCC NSCLC, 93.2%; with 786-0 renal, 92.7%; in the assay on COLO 205 colon, 111%.
As to `COc1cc(OC)cc(C2=C3CC[C@@H]4[C@H](CC[C@]5(C)C(=O)CC[C@@H]45)C3=CC3C(O)c4cccnc4N4C(=O)COC234)c1` (stereo not given in full), the growth in the assay with NCI-H23 lung was 98.6%; in the assay on NCI-H226 lung, 102%; in the assay with NCI-H322M lung it was 114%; in the assay on HOP-62 NSCLC, 95.3%; in the assay on NCI-H460 lung, 103%; with HOP-92 NSCLC, 104%. In addition, the growth is 90.3% with NCI-H522 lung, 94.2% in the assay with A549/ATCC NSCLC, 98.5% in the assay on 786-0 renal and 109% in the assay with COLO 205 colon.
With `O=C(Cn1cc(CN2C(=O)c3ccccc3S2(=O)=O)nn1)Nc1nc2ccccc2s1`, the growth was 103% with NCI-H23 lung; 105% in the assay with NCI-H226 lung; 98.2% in the assay with NCI-H322M lung; 89.5% in the assay on HOP-62 NSCLC; 105% in the assay on NCI-H460 lung; 100% with HOP-92 NSCLC. The growth is 84.2% in the assay on NCI-H522 lung, 90.6% in the assay on A549/ATCC NSCLC, 101% in the assay on 786-0 renal and 104% in the assay on COLO 205 colon.
As for `COc1cc2c(c(OC)c1OC)-c1ccc(OC)c(=O)cc1[C@@H](NC(=O)CCl)CC2`, the growth in the assay with NCI-H23 lung was 5.73% (active); in the assay with NCI-H226 lung, 12.5%; with NCI-H322M lung, 52.1%; in the assay on HOP-62 NSCLC, 40.4%; in the assay with NCI-H460 lung it was -5.39% (active); with HOP-92 NSCLC it was 10%. For the same compound, the growth is -27.4% (active) with NCI-H522 lung, 13% in the assay with A549/ATCC NSCLC, 14.6% in the assay on 786-0 renal and -71.9% (active) in the assay on COLO 205 colon.
As for `COc1ccc(OC)c(-c2c(C#N)c(-c3cccs3)nc3c2c(-c2ccccc2)nn3-c2ccccc2)c1`, the growth was 105% in the assay with NCI-H23 lung; 102% in the assay with NCI-H226 lung; 110% in the assay with NCI-H322M lung; 105% in the assay with HOP-62 NSCLC; 101% in the assay on NCI-H460 lung; 106% in the assay with HOP-92 NSCLC. The growth is 87.8% in the assay with NCI-H522 lung, 101% in the assay with A549/ATCC NSCLC, 103% with 786-0 renal and 110% in the assay on COLO 205 colon.
Consider `COc1cc(OC)c2sc(-c3ccc(-n4cncc4-c4ccc(OC)c(OC)c4)cc3)nc2c1`, for which the growth in the assay with NCI-H23 lung was 66.1%; in the assay with NCI-H226 lung, 66.7%; in the assay on NCI-H322M lung it was 92.3%; in the assay on HOP-62 NSCLC, 83.2%; in the assay on NCI-H460 lung, 23.3%; in the assay on HOP-92 NSCLC it was 39.4%. In addition, the growth in the assay on NCI-H522 lung is 50.5%; with A549/ATCC NSCLC, 45.6%; with 786-0 renal it was 74.5%; with COLO 205 colon it was 48.3%.
`COc1cc(CNC(=O)CCCC/C=C/C(C)C)ccc1OCc1nnc(Nc2ccc([N+](=O)[O-])cc2)o1`: the growth in the assay with NCI-H23 lung was 54.9%; in the assay with NCI-H226 lung, 62.1%; in the assay on NCI-H322M lung, 57.6%; in the assay with HOP-62 NSCLC, 67.6%; in the assay on NCI-H460 lung it was 33.5%; in the assay on HOP-92 NSCLC, -2.56% (active). Further, the growth is 73% in the assay on NCI-H522 lung, 49% in the assay on A549/ATCC NSCLC, 22.2% in the assay on 786-0 renal and 70.9% with COLO 205 colon.

The values above are taken from PubChem BioAssay (NCI).
